This is a sample that favours compounds with a hit; in the whole collection about 4.2% have one here.
Wnt act: Wnt/beta-catenin pathway activators, primary screen, cell-based, plate reader, single point. Wnt/beta-catenin reporter cell assay, activator. activation, % at 9.35 µM. actives 1.2% (n = 300,000). AID 743398, 2014; in the data active means activation above about 30%, passing the limit was not always enough; inconclusive means no clear call, values can overlap the other calls;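 further: 0% = neutral control wells and 100% = positive control wells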
hcDAF12 agonist: H. contortus DAF-12 nuclear receptor activators, primary screen, cell-based, luminescence, HEK293, lit1-tk-luc reporter | HEK293 hcDAF-12 lit1-tk-luc reporter; 0% DMSO, 100% Δ7-dafachronic acid | actives 1.4% (n = 370,000) | activation, % at 6.8 µM;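 active means activation above the mean of all tested compounds plus 3 SD, cut at about 5.5% in these data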;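 further: 100% = response to 3 µM Δ7-dafachronic acid high control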
DAX1 StAR inh: DAX1 (NR0B1) inhibitors on StAR promoter, primary screen, cell-based, luminescence, SF-1 (NR5A1), full-length DAX-1 | HEK293T StAR-luciferase reporter, SF-1/DAX-1 repression relief | inhibition, % at 6.8 µM | actives 1.1% (n = 370,000) | AID 652010, 2013;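 active means inhibition above the mean over all tested compounds plus 3 SD, cut at about 3.6% in these data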;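 further: 0% = DAX-1 cells with DMSO and 100% = cells lacking DAX-1 with DMSO; higher inhibition means more luminescence from relief of DAX-1 repression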
hgDAF12 agonist: H. glycines DAF-12 receptor agonists, primary screen, cell-based, luminescence, HEK293, GAL4 fusion, UAS-luciferase; Nuclear hormone receptor DAF-12 (Heterodera glycines), GAL4 fusion; HEK293 GAL4-hgDAF12 UAS-luciferase reporter, agonist luminescence; normalized to butyrate control; activation, % at 6.8 µM; actives 1.8% (n = 370,000); AID 687014, 2013;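 active means activation above a cutoff set at the mean of all screened compounds plus 3 SD, cut at about 10% in these data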;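 further: 0% = DMSO wells and 100% = sodium butyrate wells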
ssDAF12 agonist: S. stercoralis DAF-12 nuclear receptor activators, primary screen, cell-based, luminescence, HEK293, GRIP1 co-expression, lit1-tk-luc. HEK293 ssDAF-12/GRIP1 lit1-tk-luc reporter; % of 3 µM dafachronic acid response. actives 1% (n = 370,000). Nuclear hormone receptor DAF-12 (Strongyloides stercoralis). activation, % at 6.8 µM;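 active means activation above the mean over all tested compounds plus 3 SD, cut at about 0.9% in these data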;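 further: 0% = DMSO-only wells and 100% = 3 µM delta7-dafachronic acid wells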
esBAF inh: Bmi1 luciferase reporter increase in mESCs, primary screen, esBAF inhibitor project, mouse ES cells, Bmi1 luciferase knock-in, single point; AID 602393, 2012; 24 h; 100% = twice the neutral-well signal; actives 2% (n = 350,000); reporter increase, % at 12.5 µM; in the data active means activation above about 40%; inconclusive means no clear call, values can overlap the other calls;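 further: 0% = median of the plate's neutral control wells and 100% = double that signal; a rise in the Bmi1 reporter signal indicates esBAF inhibition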
Ring1 derepress: Ring1 mRNA increase in mouse ESCs, confirmation, esBAF inhibitor project, cell-based, mouse ESC, RT-qPCR, cherry-pick; shares compounds with esBAF inh; mouse ESC E14, Ring1 mRNA RT-qPCR fold change; fold change at 33 µM; 550 tested, under 10 active; AID 743176, 2013;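 active means Ring1 gene expression raised more than 2-fold over untreated cells in both replicates at either tested dose; inconclusive means only one replicate above 2-fold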;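 further: Ring1 transcript normalised to actin housekeeping signal by TaqMan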
Fgf4 repress: Fgf4 mRNA decrease in mouse ESCs, confirmation, esBAF inhibitor project, cell-based, mouse ESC, RT-qPCR, cherry-pick | AID 743177, 2013 | shares compounds with esBAF inh | mouse ESC E14, Fgf4 mRNA qPCR fold change; hits give low values | actives 4% (n = 550) | Fgf4 expression fold change at 33 µM;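 active means Fgf4 expression under 0.8 fold of control in both repeat measurements at one or both tested doses; inconclusive means under 0.8 fold in just a single repeat measurement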;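 further: Fgf4 transcript normalised to actin in duplex TaqMan qPCR; cells exposed to compound for 24 h before lysis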
Bmi1 derepress: esBAF inhibition via Bmi1 de-repression, confirmation, cell-based, RT-qPCR, mouse ESC, single point, cherry-pick. shares compounds with esBAF inh. mouse ESE14 ES cells, Bmi1 mRNA qPCR fold; hits give high values. fold change at 33 µM. 550 tested, under 10 active. AID 743180, 2013;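 active means Bmi1 expression fold change above 6 at either tested concentration, seen in replicate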;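 further: higher fold means more Bmi1 de-repression and stronger esBAF inhibition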
A549 tox SP: A549 cell cytotoxicity, cytotoxicity control, plate reader, single point, cherry-pick; 550 tested, under 10 active; shares compounds with esBAF inh; cell viability change % (negative = cytotoxic), % at 25 µM, hits read low; call rule not given here
HepG2 cytotox SP: HepG2 cell cytotoxicity, cytotoxicity control, plate reader, single point, cherry-pick | activity change, negative = inhibition, % at 25 µM | shares compounds with esBAF inh | AID 743189, 2013 | hits give low values | actives 4% (n = 550); in the data active means activity change below about -50%
HEK293 cytotox SP: HEK293 cell cytotoxicity, cytotoxicity control, plate reader, single point, cherry-pick | actives 3% (n = 550) | activity change, negative = inhibition, % at 25 µM, hits read low | shares compounds with esBAF inh; in the data active means activity change below about -38%, passing the limit was not always enough
Numbers without * were called inactive.

What do the screens show for `Cc1[nH]n(-c2ccccc2)c(=O)c1/C=N/O`?
Wnt act: -1; hcDAF12 agonist: 0; DAX1 StAR inh: 0; hgDAF12 agonist: -2; ssDAF12 agonist: -1; esBAF inh: -6

Results for CC(=O)N(C)c1nc(-c2ccc(Cl)cc2)cs1 ?
hcDAF12 agonist: 1; DAX1 StAR inh: 0; hgDAF12 agonist: 3; ssDAF12 agonist: 0; esBAF inh: 74*; Ring1 derepress: 1.2; Fgf4 repress: 0.92; Bmi1 derepress: 1.3; A549 tox SP: -10; HepG2 cytotox SP: -7; HEK293 cytotox SP: -4

How did Cc1ccc(CNC(=O)C2CCC(=O)N(CCc3ccc(Cl)cc3)C2)cc1 (configuration not stated) do in these assays?
Wnt act: 8; hcDAF12 agonist: 0; DAX1 StAR inh: -1; hgDAF12 agonist: 8; ssDAF12 agonist: -1; esBAF inh: 56*; Ring1 derepress: 1.2; Fgf4 repress: 0.93; Bmi1 derepress: 1.7; A549 tox SP: -5; HepG2 cytotox SP: 3; HEK293 cytotox SP: 2

How did O=C(N/C=C\c1ccccc1)NCc1ccc(Cl)cc1 do in these assays?
hcDAF12 agonist: -2; DAX1 StAR inh: 0; hgDAF12 agonist: 0; ssDAF12 agonist: -1

What do the screens show for `O=C(CCCc1ccccn1)c1ccc(-c2ccccc2)cc1`?
Wnt act: -3; hcDAF12 agonist: 2; DAX1 StAR inh: 1; hgDAF12 agonist: 6; ssDAF12 agonist: 0.9*; esBAF inh: 55*; Ring1 derepress: 1.2; Fgf4 repress: inconclusive; Bmi1 derepress: 1.8; A549 tox SP: -5; HepG2 cytotox SP: -14; HEK293 cytotox SP: -6

How did O=C(N/N=C/c1cnc2ccccc2n1)c1cccc(F)c1 do in these assays?
Wnt act: 9; hcDAF12 agonist: 0; DAX1 StAR inh: 0; hgDAF12 agonist: 2; ssDAF12 agonist: 0; esBAF inh: 60*; Ring1 derepress: 1.1; Fgf4 repress: 1.1; Bmi1 derepress: 1.3; A549 tox SP: 4; HepG2 cytotox SP: 4; HEK293 cytotox SP: 3

What do the screens show for `CC1CCCN(C(=O)CNC(=O)c2sc3ccccc3c2Cl)C1` (configuration not stated)?
Wnt act: 24; hcDAF12 agonist: 2; DAX1 StAR inh: 3; hgDAF12 agonist: 6; ssDAF12 agonist: 0; esBAF inh: 82*; Ring1 derepress: 0.95; Fgf4 repress: 1; Bmi1 derepress: 1.3; A549 tox SP: 0; HepG2 cytotox SP: 2; HEK293 cytotox SP: -7

How did Cc1cc2nc(N3CCN(C(=O)c4cccs4)CC3)sc2cc1C do in these assays?
Wnt act: 19; hcDAF12 agonist: 0; DAX1 StAR inh: 4; hgDAF12 agonist: 2; ssDAF12 agonist: -1; esBAF inh: 62*; Ring1 derepress: 1.1; Fgf4 repress: inconclusive; Bmi1 derepress: 1.4; A549 tox SP: -8; HepG2 cytotox SP: 24; HEK293 cytotox SP: -11

What do the screens show for `O=C(Nc1ccccc1)c1cc(C2CCCN(C(=O)c3ccccc3)C2)on1` (configuration not stated)?
Wnt act: 1; hcDAF12 agonist: 0; DAX1 StAR inh: 0; hgDAF12 agonist: 4; ssDAF12 agonist: 0; esBAF inh: 57*; Ring1 derepress: 1.1; Fgf4 repress: 0.97; Bmi1 derepress: 1; A549 tox SP: -20; HepG2 cytotox SP: -16; HEK293 cytotox SP: -27

How did Cc1cccnc1NC(=S)NC(=O)/C=C/c1ccco1 do in these assays?
Wnt act: 24; hcDAF12 agonist: 1; DAX1 StAR inh: 1; hgDAF12 agonist: 5; ssDAF12 agonist: 0; esBAF inh: 38

What do the screens show for `COc1ccc(C(=O)N2CCc3ccccc32)cc1`?
Wnt act: 6; hcDAF12 agonist: 1; DAX1 StAR inh: 0; hgDAF12 agonist: 6; ssDAF12 agonist: -1; esBAF inh: 68*; Ring1 derepress: 0.97; Fgf4 repress: 0.88; Bmi1 derepress: 1.5; A549 tox SP: -4; HepG2 cytotox SP: -9; HEK293 cytotox SP: -6

What do the screens show for `C[C@@H]1CCCCO[C@H](CN(C)S(=O)(=O)c2cn(C)cn2)[C@H](C)CN([C@@H](C)CO)C(=O)c2cc(NC(=O)Nc3ccc4c(c3)OCO4)ccc2O1`?
esBAF inh: 5

Results for CCN(CC)S(=O)(=O)c1cc(NC(=S)NC(=O)C2CCCC2)ccc1C ?
Wnt act: 1; hcDAF12 agonist: -1; DAX1 StAR inh: -3; hgDAF12 agonist: -1; ssDAF12 agonist: -1; esBAF inh: -15

Results for O=C(C[C@@H]1CC[C@H]2[C@@H](COC[C@H](O)CN2Cc2nccs2)O1)NCc1ccc(F)cc1 ?
esBAF inh: -3

Results for O=C(NC1CCCCC1)N1CCc2ccccc2C1 ?
Wnt act: 10; hcDAF12 agonist: 2; DAX1 StAR inh: 2; hgDAF12 agonist: 13*; ssDAF12 agonist: -1; esBAF inh: 67*; Ring1 derepress: 1.1; Fgf4 repress: 1; Bmi1 derepress: 1.9; A549 tox SP: -7; HepG2 cytotox SP: -26; HEK293 cytotox SP: -11

What do the screens show for `COC(=O)N1CCCC(c2cc(C(=O)Nc3ccccc3Cl)no2)C1` (configuration not stated)?
Wnt act: -4; hcDAF12 agonist: 3; DAX1 StAR inh: 3; hgDAF12 agonist: 6; ssDAF12 agonist: 0; esBAF inh: 73*; Ring1 derepress: 0.94; Fgf4 repress: 0.9; Bmi1 derepress: 1.4; A549 tox SP: -1; HepG2 cytotox SP: -30; HEK293 cytotox SP: -12

From PubChem
